Test results reported in PubChem BioAssay AID624330 (Southern Research Specialized Biocontainment Screening …, 2012).
The whole screen tested about 340,000 compounds, of which about 2,100 (0.62%) were called active.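 Rule for the calls: active = first-screen hits whose inhibition reached a set limit at any dose in the follow-up dose series; inconclusive = inhibition above the set first-screen limit but never retested; inactive = the rest.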 Not all results are given here. Entries with a potency or affinity are not part of this list. Square brackets hold non-standard residues; d marks the D form. Peptide text beside a SMILES is read from it. * marks the point of attachment. ξ: configuration not given here. Cbz = O=C(OCc1ccccc1)*; ξP = O=C(O)C1CCCN1

Each compound was assayed against Rac GTPase-activating protein 1 (Homo sapiens) (UniProt Q9H0H5) (assay: blockers of MgcRacGAP-driven Rac1 GTP hydrolysis – biochemical, ADP Hunter fluorescence, primary and confirmatory, confirmation (AID 624330;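 note: fluorescence reports GDP produced by GAP-driven GTP hydrolysis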)). Settings: MgcRacGAP-stimulated Rac1 GTP hydrolysis, at 30 µM, active compounds read high, GST-tagged Rac1 F28L mutant substrate.
Sequence of Rac GTPase-activating protein 1 (Homo sapiens) (Q9H0H5 whole entry, looked up): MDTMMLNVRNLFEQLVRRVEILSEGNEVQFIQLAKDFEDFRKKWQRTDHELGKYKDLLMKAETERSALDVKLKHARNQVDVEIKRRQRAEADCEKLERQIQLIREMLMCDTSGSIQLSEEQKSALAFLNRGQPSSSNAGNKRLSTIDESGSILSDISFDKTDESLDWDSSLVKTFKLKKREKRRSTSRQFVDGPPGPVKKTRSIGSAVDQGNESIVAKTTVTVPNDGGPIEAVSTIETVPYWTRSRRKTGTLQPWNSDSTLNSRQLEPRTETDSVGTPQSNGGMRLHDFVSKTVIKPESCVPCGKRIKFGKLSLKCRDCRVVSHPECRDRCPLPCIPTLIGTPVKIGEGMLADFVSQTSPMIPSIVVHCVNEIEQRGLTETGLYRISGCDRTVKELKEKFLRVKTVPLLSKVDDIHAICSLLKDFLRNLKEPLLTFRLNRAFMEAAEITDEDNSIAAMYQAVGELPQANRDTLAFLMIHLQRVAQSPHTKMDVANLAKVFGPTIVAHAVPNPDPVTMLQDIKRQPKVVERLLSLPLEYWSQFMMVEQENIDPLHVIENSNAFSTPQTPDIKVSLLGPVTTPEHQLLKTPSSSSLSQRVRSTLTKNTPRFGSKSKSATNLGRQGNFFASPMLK

inhibition, inactive:
O=C(c1cccc(N2CCCC2=O)c1)N1CCN(c2ccccc2)CC1 10.3%
COCCN(C(=O)Cc1coc2cc(C)c(C)cc12)c1c(N)n(Cc2ccccc2)c(=O)[nH]c1=O 0.31%
CCCC(C(=O)N(C)CC(=O)Nc1ccc(N2CCOCC2)cc1)c1ccccc1 (centres undefined) 7.2%
CCNC(=S)N(Cc1cc2c(C)ccc(C)c2[nH]c1=O)C1CCCC1 3.17%
CSc1nc(C(=O)N2CCCC(Nc3ccc(C)c(C)c3)C2)cs1 (centres undefined) 13.4%
COc1ccc(C(=O)N2CCCC(Nc3ccc(C)c(C)c3)C2)cc1 (centres undefined) 16.9%
COc1ccc(NC2CCCN(C(=O)C3(C)CCCCC3)C2)cc1OC (centres undefined) -45.5%
Cc1cc(C(=O)N2CCCC(Nc3ccccc3)C2)c2ccc(F)cc2n1 (centres undefined) 12.7%
COc1ccc(NC2CCCN(C(=O)c3ccc4[nH]c(C)c(C)c4c3)C2)cc1OC (centres undefined) 12.8%
COc1ccc(NC2CCCN(C(=O)CSc3ccncc3)C2)cc1 (centres undefined) 31.3%
Cc1nc(C(=O)N2CCCC(Nc3ccc(C)c(C)c3)C2)cs1 (centres undefined) 13.6%
COc1ccc(C(=O)N2CCCC(Nc3ccc(F)cc3)C2)c(OC)c1 (centres undefined) 5.24%
CC(CC(=O)Nc1ccc(S(=O)(=O)N2CCOCC2)cc1)c1ccccc1 (centres undefined) 3.54%
Cc1cc(Cl)ccc1NC(=S)N1CCN(C(=O)c2ccco2)CC1 5.96%
Cc1ccc(S(=O)(=O)NN=Cc2c(O)ccc3ccccc23)cc1 11.4%
O=C(NCCc1ccccc1)C1CCC(CNS(=O)(=O)c2ccc(F)cc2)CC1 (centres undefined) 6.44%
O=C(CSc1nnc(CNC(=O)c2ccco2)o1)Nc1ccc(F)cc1 -2.84%
Cc1ccc(N/C(CSC(N)=O)=N/S(=O)(=O)c2ccccc2)cc1 4.14%
Cc1cc(C=O)c(C)n1-c1cc(C(F)(F)F)ccc1N1CCOCC1 5.1%
CCn1nc(C)cc1C(=O)N1CCCC(Nc2ccc(C(C)C)cc2)C1 (centres undefined) 9.28%
CCn1nc(CC(C)C)cc1C(=O)N1CCCC(Nc2ccc(F)cc2)C1 (centres undefined) 1.25%
CCN(CC)c1ccc(S(=O)(=O)N2CCOCC2)cc1NC(=O)C1CC1 6.61%
Cc1ncc(S(=O)(=O)C(C)(C)C)c(N)n1 4.93%
O=C(COC(=O)/C=C/c1cccs1)NC(=O)Cc1ccccc1 9.86%
Nc1ccccc1SCc1ccccc1 3.68%
Nc1ccccc1SC/C=C/CSc1ccccc1N 17.8%
CC1(C)CC(=O)C2=C(C1)NC(=O)NC2c1ccc(Cl)cc1 (centres undefined) 9.51%
COc1ccc(NC(=O)C2CC(c3ccc(Cl)cc3)=NO2)cc1OC (centres undefined) -3.14%
COC(=O)C1CCN(C(=O)Cn2nnc(-c3ccccc3)n2)CC1 5.24%
CC(C)/C=C1\CC/C(=C\c2ccc(N(C)C)cc2)C1=O 6.52%
CN(C)c1ccc(/C=C2\CCC/C(=C\c3ccccc3)C2=O)cc1 10.2%
Cc1ccc(S(=O)(=O)N2CCCCC2)cc1NC(=O)CSc1nnc(C2CC2)n1N 4.18%
Cc1cc(C(=O)NCC(=O)OCC(=O)NCCc2ccccc2)ccc1[N+](=O)[O-] -1.11%
COc1ccc(F)cc1C(=O)C1CCCN(Cc2ccc3c(c2)OCCO3)C1 (centres undefined) 4.09%
CC(C)NC(=O)C1CCN(Cc2cccc(OCc3ccccc3)c2)CC1 6.52%
COc1ccc(-c2n[nH]c(C)c2-c2cnn(-c3ccccc3)c2)c(O)c1C 6.48%
COc1ccc(-c2onc(C)c2-c2cnn(-c3ccccc3)c2)c(O)c1C 5.03%
CC(C)(C)NC(=O)COc1coc(CN2CCN(Cc3ccccc3)CC2)cc1=O -6.74%
Cc1ccc(OCC(=O)Nc2ccc(N3CCCC3)cc2)cc1C 7%
Cc1ccc(S(=O)(=O)N(C)C)cc1NC(=O)CN1CCCC1 3.96%
Cc1ccc(F)cc1NC(=O)CN1CCN(Cc2ccccc2)CC1 -0.43%
CCN(CC)c1ccc(S(=O)(=O)N2CCOCC2)cc1NC(=O)CN1CCc2ccccc2C1 6.44%
Cc1ccc(S(=O)(=O)N(C)C)cc1NC(=O)CN1CCN(Cc2ccccc2)CC1 1.33%
Cc1ccc(S(=O)(=O)N2CCOCC2)cc1NC(=O)CN1CCN(C)CC1 4%
CCN(CC)c1ccc(S(=O)(=O)N2CCOCC2)cc1NC(=O)CSc1ccccc1 1.35%
Cc1ccc(OCCNC(=O)c2ccc(C)cc2)cc1 -0.09%
CCN1C(=O)C(NC(C)=O)c2cc(Br)ccc21 (centres undefined) 1.35%
CCOc1ccc(NC(=O)CN(C)C(=O)Cc2n[nH]c(=O)c3ccccc23)cc1OCC 3.38%
COc1ccccc1CN(C)C(=O)c1cccc(S(=O)(=O)N2CCCC2)c1 5.67%
Cc1cccc(C)c1Nc1n[nH]c(=S)s1 13.1%
Cc1cc(C)c(Nc2n[nH]c(=S)s2)cc1C 29.6%
COc1ccccc1N1C(=O)S/C(=C\c2cc(C)n(C)c2C)C1=O -0.75%
N#Cc1ccc[n+](CC(=O)c2ccc(NC(=O)c3ccccc3)cc2)c1 3.28%
c1cc2c3c(cccc3c1)NC1(CCCC1)N2 -1.27%
c1cc2c3c(cccc3c1)NC1(CCC3(CC1)Nc1cccc4cccc(c14)N3)N2 29.5%
COc1cc(OC)cc(N(C(=O)c2ccco2)C(C(=O)NC2CCCC2)c2ccc(N3CCOCC3)cc2)c1 (centres undefined) 3.31%
O=C(NC1CCCC1)C(c1ccncc1)N(C(=O)Cc1cccs1)c1ccc(F)cc1 (centres undefined) -2.61%
Nc1ccc2c(c1)C(=NO)c1ccccc1-2 14.6%
ON=C1c2ccccc2-c2ccc(F)cc21 -0.77%
ON=C1c2ccccc2-c2ccc(Br)cc21 0.43%
ON=C1c2ccccc2-c2ccccc21 4.05%
COCCCNc1nc2nonc2nc1NCCSC -2.05%
Cc1cc(SCc2ccc(Cl)c(Cl)c2)nc(=O)[nH]1 13.6%
CC(C)(C)C(=O)Nc1ccc(C(=O)N/N=C/C2CC3C=CC2C3)cc1 (centres undefined) 8.37%
COC(=O)CNC(=O)C1CCCN1C(=O)CNC(=O)OCc1ccccc1 (stereo not drawn) (Cbz-Gly-[ξP]-Gly-OMe) 7.71%
CC(C)C(C)NC(=O)CN1C(=O)NC2(CCc3ccccc3C2)C1=O (centres undefined) 2.87%
CCC(=O)c1ccc(OCc2ccc(C(=O)c3ccccc3)cc2)cc1 6.28%
COc1cccc(NC(=O)c2sc3nc4n(c(=O)c3c2C)CCC4)c1 -4.45%
O=C(CCC1CCCC1)Nc1cccn(Cc2ccccc2Br)c1=O 2.13%
CCOC(=O)c1cc(C)n(Cc2ccccc2)c1C -2.73%
CCOC(=O)c1sc(=S)n(Cc2ccccc2)c1C 8.11%
Cc1noc(C)c1COc1ccccc1C(=O)NNC(=O)c1ccccc1 11.8%
N#C/C(=N\Nc1cccc(F)c1)C(=N)N1CCCCCC1 15.4%
Cc1ccc(/C=N/N2C(=O)c3ccccc3NC2c2ccc(C)cc2)cc1 (centres undefined) 7.64%
O=C1c2ccccc2NC(c2ccccc2)N1/N=C/c1ccccc1 (centres undefined) 12.7%
COc1ccc(Cn2nnnc2C(c2ccccn2)N2CCN(c3cc(Cl)ccc3C)CC2)cc1 (centres undefined) 3.5%
CCOC(=O)c1[nH]c2ccccc2c1N=CN(C)C 27.9%
CCCC(=O)Nc1c(C(=O)OCC)[nH]c2ccccc12 4.51%
CCOC(=O)c1[nH]c2ccccc2c1NC(=O)C(C)(C)C 5.02%
CCOC(=O)c1[nH]c(C)c(C(=O)Nc2ccccc2C)c1C 6.7%
CCCCNC(=O)Nc1c(C(=O)OCC)[nH]c2ccccc12 5.71%
CCOC(=O)c1[nH]c2ccccc2c1N=CN(CC)CC 14.9%
Cc1cccc(NC(=O)COC(=O)c2n[nH]c3ccccc23)c1C 4.6%
CCOC(=O)c1[nH]c2ccccc2c1NC(=O)COC 4.84%
O=C(CCCn1c(=O)c2sccc2n(CC(=O)OCc2ccccc2)c1=O)NCc1ccco1 6.92%
O=C(NCc1nnc2c(C(F)(F)F)cc(Cl)cn12)c1cccnc1 9.23%
CC(OC(=O)Cc1ccsc1)C(=O)Nc1ccc(C(N)=O)cc1 (centres undefined) 2.18%
O=C(NC(=S)N(Cc1ccccc1)c1ccccn1)C1CCCCC1 7.13%
COc1ccccc1NC(=O)NCc1ccccc1F 5.13%
O=C(c1ccccc1)N1CCCC(C(=O)N2CCCCCC2)C1 (centres undefined) -4.85%
CCCn1ccc2c(OCC(=O)Nc3ccc(NC(C)=O)cc3)cccc2c1=O -3.32%
O=C(c1cc(Cl)ccc1OCc1ccccc1)N1CCOCC1 6.74%
CC(Oc1ccccc1)C(=O)NNC(=O)c1ccccn1 (centres undefined) 3.78%
COc1ccc([C@H]2CC(=O)C=C(c3ccccc3-c3ccccc3)C2)cc1 0.94%
CCCC/C(O)=C1\C(=O)CC(C)(C)CC1=Nc1ccc(OC)cc1 3.47%
O=C(Nc1ccc(F)cc1)Nc1nnc(Cc2ccccc2)s1 2.79%
COc1cc(/C=N/NC(=O)CCc2c(C)n[nH]c2C)ccc1O 3.71%
COc1cc(/C=N/NC(=O)C(C)Nc2n[nH]c(=O)[nH]c2=O)cc(OC)c1O (centres undefined) 11.1%
COc1cc(/C=N/NC(=O)c2cc(-c3ccccc3)nc3ccccc23)ccc1O 21.3%
COc1ccc(/C=N/NC(=O)CCc2n[nH]c(=O)[nH]c2=O)cc1OC 4.75%
COc1ccc(C=NNC(=O)CCCC(=O)NN=Cc2ccc(OC)c(OC)c2)cc1OC 2.12%
COc1ccc(/C=N/NC(=O)CNc2n[nH]c(=O)[nH]c2=O)cc1OC 10.5%
CCOc1cc(/C=N/NC(=O)COc2nc(C)cc(COC)c2C#N)ccc1O 16.6%
COc1cc(/C=N/NC(=O)CSc2cc(C)c(Br)cc2C)ccc1O 15.9%
